Measurements from PubChem BioAssay (Tox21).
Records with an inconclusive call do not appear. Activity calls are given as the source filed them. Unless noted, the call rests on the fitted dose curve; in most records, active means well fitted curve in the direction sought with a large enough effect in the repeat runs; inconclusive means weak or mixed curves; inactive means no such curve, though single readings can be large; an effect the other way counts as inactive or inconclusive.

Experiments:
[1] = qHTS assay to identify aromatase inhibitors - cell viability counter screen (AID 743084);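 further: cells stimulated with testosterone during compound exposure; nearly all actives have a fitted effect of over 55% in size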; further: potency means the concentration at half of the fitted maximal effect
[2] = target: Aryl hydrocarbon receptor (Homo sapiens) (UniProt P35869); assay: qHTS assay to identify small molecule that activate the aryl hydrocarbon receptor (AhR) signaling pathway (AID 743085); further: nearly all actives have a fitted effect of over 15% in size; further: potency means the concentration at half of the fitted maximal effect;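 on activation: HG2L7.5c1 human HepG2 liver cells with stably integrated DRE-driven firefly reporter; series mostly up to about 70 µM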
How it was run: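 Reporter assay in engineered HepG2 line HG2L7.5c1, whose plasmid carries twenty dioxin responsive elements upstream of firefly luciferase. Treatment lasted 24 h at 37C; ONE-Glo luminescence gauged induction.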

[3] = qHTS assay to identify small molecule that activate the aryl hydrocarbon receptor (AhR) signaling pathway - cell viability counter screen (AID 743086); further: nearly all actives have a fitted effect of over 45% in size; further: potency means the concentration at half of the fitted maximal effect
How it was run: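 HepG2-AhR-luc (HG2L7.5c1) cells, 4000/well, were preincubated 5 h at 37C, exposed to compound in qHTS format for 24 hr at 37C, then given CellTiter-Fluor for 30 min; viability was read as fluorescence in the reporter wells.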

[4] = target: Peroxisome proliferator-activated receptor gamma (Homo sapiens) (UniProt P37231); assay: qHTS assay to identify small molecule agonists of the peroxisome proliferator-activated receptor gamma (PPARg) signaling pathway (AID 743094; active means well fitted activation curve with a large enough effect in the signal ratio in the repeat runs, not every such curve was filed as active; the % refers to the signal ratio)
How it was run: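 HEK293H PPARg-bla cells, 5 h settle at 37C/5% CO2; compound (DMSO) 17 h, 37C; B/G FRET substrate 1 h RT; fluorescence intensity read-out. qHTS format.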

[5] = target: Peroxisome proliferator-activated receptor gamma (Homo sapiens) (UniProt P37231); assay: qHTS assay to identify small molecule antagonists of the peroxisome proliferator-activated receptor gamma (PPARg) signaling pathway (AID 743191; calls by dose curve; further: nearly all actives have a fitted effect of over 30% in size; further: potency means the concentration at half of the fitted maximal effect)
How it was run: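 GeneBLAzer PPARg UAS-bla HEK293H cells carrying a UAS-driven beta-lactamase reporter were plated at 3000 cells/well, preincubated 5 h at 37C, then given compound for 17 h at 37C; LiveBLAzer B/G FRET substrate was read after 1 h at room temperature.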

[6] = qHTS assay to identify small molecule antagonists of the peroxisome proliferator-activated receptor gamma (PPARg) signaling pathway - cell viability counter screen (AID 743194); conditions: Potency: co-treated with 50 nM rosiglitazone unless noted; further: nearly all actives have a fitted effect of over 55% in size; further: potency means the concentration at half of the fitted maximal effect
How it was run: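 PPARg-UAS-bla HEK293H cells were plated, rested 5 h at 37 C, then treated with compounds plus rosiglitazone (50 nM final) for 17 h at 37 C; viability was then read by CellTiter-Glo luminescence after 30 min at room temperature.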

[7] = qHTS assay for small molecule agonists of the antioxidant response element (ARE) signaling pathway (AID 743202; active means well fitted activation curve with a large enough effect in the signal ratio in the repeat runs, not every such curve was filed as active; the % refers to the signal ratio)
How it was run: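 Following a 16 h, 37 C exposure of reporter HepG2 cells (ARE-driven beta-lactamase, 2,000 cells/well) to compounds, FRET substrate was applied for 2 h at room temperature and fluorescence intensity recorded.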

[8] = qHTS assay for small molecule agonists of the antioxidant response element (ARE) signaling pathway - cell viability counter screen (AID 743203; calls by dose curve; further: nearly all actives have a fitted effect of over 55% in size; further: potency means the concentration at half of the fitted maximal effect)
How it was run: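 Luminescence read-out (CellTiter-Glo, 30 min at room temperature) measured cell viability in the same wells as the ARE beta-lactamase reporter. HepG2 ARE-bla cells were treated with compounds for 16 hrs at 37C/5% CO2.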

[9] = qHTS assay for small molecule activators of the heat shock response signaling pathway - cell viability counter screen (AID 743209); further: nearly all actives have a fitted effect of over 50% in size; further: potency means the concentration at half of the fitted maximal effect
How it was run: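 HSE-bla HeLa; 1500 cells/well; overnight 37 C, 5% CO2; compound 5 h 37 C; LiveBLAzer B/G substrate 2.5 h RT; CellTiter-Glo 30 min RT; luminescence.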

[10] = qHTS assay for small molecule activators of the heat shock response signaling pathway (AID 743210; active means well fitted activation curve with a large enough effect in the signal ratio in the repeat runs, with a control signal flat, not every such curve was filed as active; the % refers to the signal ratio; further: series mostly up to about 63 µM)
How it was run: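 Heat shock element–beta-lactamase HeLa reporter cells; qHTS with compounds for 5 h at 37 C; detection by FRET substrate fluorescence after 2.5 h at RT.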

Measured: Potency

Chain of Aryl hydrocarbon receptor (Homo sapiens) (P35869 whole entry, looked up): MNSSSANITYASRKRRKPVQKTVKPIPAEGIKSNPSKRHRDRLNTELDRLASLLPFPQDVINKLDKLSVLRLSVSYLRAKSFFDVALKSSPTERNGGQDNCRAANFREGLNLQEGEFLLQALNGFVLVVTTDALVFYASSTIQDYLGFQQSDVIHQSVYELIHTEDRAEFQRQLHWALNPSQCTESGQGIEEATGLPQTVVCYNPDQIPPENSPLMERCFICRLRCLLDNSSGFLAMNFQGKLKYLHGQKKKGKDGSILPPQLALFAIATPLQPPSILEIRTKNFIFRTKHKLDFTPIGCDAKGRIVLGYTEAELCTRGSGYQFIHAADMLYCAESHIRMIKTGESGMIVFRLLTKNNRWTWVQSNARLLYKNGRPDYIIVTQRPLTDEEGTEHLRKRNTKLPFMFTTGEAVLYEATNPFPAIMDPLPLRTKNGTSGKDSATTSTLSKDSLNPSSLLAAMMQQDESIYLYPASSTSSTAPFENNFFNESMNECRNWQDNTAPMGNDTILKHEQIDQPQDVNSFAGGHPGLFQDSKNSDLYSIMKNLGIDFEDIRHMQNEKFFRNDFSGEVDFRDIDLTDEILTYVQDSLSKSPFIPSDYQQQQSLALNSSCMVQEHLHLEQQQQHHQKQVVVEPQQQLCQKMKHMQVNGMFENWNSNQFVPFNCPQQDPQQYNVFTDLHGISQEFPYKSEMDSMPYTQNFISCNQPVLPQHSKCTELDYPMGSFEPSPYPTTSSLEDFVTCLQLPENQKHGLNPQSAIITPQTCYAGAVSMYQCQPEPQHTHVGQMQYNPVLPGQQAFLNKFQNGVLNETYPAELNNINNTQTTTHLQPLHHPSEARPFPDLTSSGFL
Chain of Peroxisome proliferator-activated receptor gamma (Homo sapiens) (P37231 whole entry, looked up): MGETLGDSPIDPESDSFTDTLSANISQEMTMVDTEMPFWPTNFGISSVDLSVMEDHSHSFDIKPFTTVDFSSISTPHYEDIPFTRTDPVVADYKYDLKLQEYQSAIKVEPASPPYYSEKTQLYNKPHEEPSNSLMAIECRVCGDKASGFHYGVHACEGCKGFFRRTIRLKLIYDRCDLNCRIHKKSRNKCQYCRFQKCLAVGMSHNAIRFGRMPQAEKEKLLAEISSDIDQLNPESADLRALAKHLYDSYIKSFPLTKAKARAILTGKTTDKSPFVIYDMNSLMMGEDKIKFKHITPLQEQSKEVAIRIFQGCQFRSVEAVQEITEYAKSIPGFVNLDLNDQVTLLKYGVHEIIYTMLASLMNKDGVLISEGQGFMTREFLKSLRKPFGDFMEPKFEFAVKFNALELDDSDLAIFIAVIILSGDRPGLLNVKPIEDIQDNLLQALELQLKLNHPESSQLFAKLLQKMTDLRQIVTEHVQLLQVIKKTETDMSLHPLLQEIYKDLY

CC(C)Br
inactive: [1] | [2] | [3] | [4] | [5] | [6] | [7] | [8] | [9] | [10]

CN1[C@@H]2CC[C@H]1CC(O)C2 (stereo partly specified)
inactive: [1] | [2] | [3] | [4] | [5] | [6] | [7] | [8] | [9] | [10]

CCNS(=O)(=O)C(F)(F)C(F)(F)C(F)(F)C(F)(F)C(F)(F)C(F)(F)C(F)(F)C(F)(F)F
inactive: [1] | [2] | [3] | [4] | [5] | [6] | [9] | [10]

COC(=O)c1cc(Oc2ccc(Cl)cc2Cl)ccc1[N+](=O)[O-]
inactive: [1] | [2] | [3] | [4] | [6] | [7] | [8] | [9] | [10]
active: [5] 43.6 µM

O=[N+]([O-])c1ccc(Cl)c(Cl)c1Cl
inactive: [1] | [2] | [3] | [4] | [5] | [6] | [8] | [9] | [10]

Brc1ccc(Oc2ccc(Br)cc2Br)c(Br)c1
inactive: [1] | [2] | [3] | [4] | [5] | [6] | [7] | [10]

CCC(C)Br (stereo unspecified)
inactive: [1] | [2] | [3] | [4] | [5] | [6] | [7] | [8] | [10]

OCC(Br)CBr (stereo unspecified)
inactive: [1] | [2] | [3] | [4] | [5] | [7] | [8] | [9] | [10]

COc1nc(C)nc(NC(=O)NS(=O)(=O)c2ccccc2Cl)n1
inactive: [1] | [2] | [3] | [4] | [5] | [6] | [7] | [8] | [9] | [10]

N#Cc1sc2c(=O)c3ccccc3c(=O)c=2sc1C#N
active: [1] 4.33 µM | [2] 1.93 µM | [3] 6.86 µM | [5] 12.3 µM | [6] 19.5 µM | [8] 8.63 µM | [9] 1.95 µM
inactive: [4]

S=C=Nc1ccccc1
inactive: [1] | [2] | [3] | [4] | [5] | [6] | [8] | [9] | [10]

CCCCCON=O
inactive: [1] | [2] | [3] | [4] | [5] | [7] | [8] | [9] | [10]

O=S(=O)(O)F
inactive: [1] | [2] | [3] | [4] | [5] | [7] | [8] | [9] | [10]

Cc1cnc2c(C(=O)O)c(Cl)ccc2c1
inactive: [1] | [2] | [3] | [4] | [5] | [7] | [8] | [9] | [10]

O=P(Cl)(Cl)Cl
inactive: [1] | [2] | [3] | [4] | [5] | [6] | [7] | [8] | [9] | [10]

C#CC1(O)CCCCC1
inactive: [1] | [2] | [3] | [4] | [5] | [6] | [7] | [8] | [9] | [10]

CC(C)=CC1C(C(=O)OC(C#N)c2cccc(Oc3ccccc3)c2)C1(C)C (stereo unspecified)
inactive: [1] | [2] | [3] | [4] | [5] | [6] | [7] | [8] | [9]

COc1ccc2c3c1O[C@H]1[C@H](O)CC[C@H]4[C@@H](C2)N(C)CC[C@@]341
inactive: [1] | [2] | [3] | [4] | [5] | [6] | [8]

CC(Cl)CCl (stereo unspecified)
inactive: [1] | [2] | [3] | [4] | [5] | [6] | [7] | [8] | [9] | [10]

Cc1c([N+](=O)[O-])cc2c(c1[N+](=O)[O-])C(C)(C)CC2(C)C
inactive: [1] | [2] | [3] | [4] | [5] | [6] | [8] | [9] | [10]

CNC(=O)/C=C(\C)OP(=O)(OC)OC
inactive: [1] | [2] | [3] | [4] | [5] | [7] | [8] | [9] | [10]

CCNc1nc(NC(C)C(C)C)nc(SC)n1 (stereo unspecified)
inactive: [1] | [2] | [3] | [4] | [5] | [6] | [7] | [8] | [9] | [10]
